Experiment [1] concerns the target Cell division control protein 42 homolog (Homo sapiens) (UniProt P60953). Briefly: activated mutant Cdc42 GTP-binding inhibitors, dose response, biochemical, multiplex bead flow cytometry, Bodipy-FL-GTP (AID 1333;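 active = fitted half-maximal concentration within the tested dose range, moderate curve steepness, a statistically real signal drop, and little compound fluorescence or tag-binding interference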).
Experiment [2] has the same target. Kind of experiment: wildtype Cdc42 GTP-binding inhibitors, dose response, biochemical, multiplex bead flow cytometry, Bodipy-FL-GTP (AID 1334;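 active = fitted half-maximal concentration within the tested range, moderate curve steepness, significant signal drop, and little compound fluorescence or bead-linkage interference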). The following applies: bead-based flow cytometry, Bodipy-FL-GTP binding to GST-Cdc42; at 100 µM (top of the series) unless noted.
In experiment [3] the target is GTPase HRas (Homo sapiens) (UniProt P01112). Kind of experiment: inhibitors of GTP binding to wildtype Ras, dose response, biochemical, multiplex bead flow cytometry (AID 1335). The following applies: bead-based flow cytometry, Bodipy-GTP binding to GST-Ras; at 100 µM (top of the series) unless noted.
GTPase HRas (Homo sapiens), sequence (P01112 whole entry, looked up): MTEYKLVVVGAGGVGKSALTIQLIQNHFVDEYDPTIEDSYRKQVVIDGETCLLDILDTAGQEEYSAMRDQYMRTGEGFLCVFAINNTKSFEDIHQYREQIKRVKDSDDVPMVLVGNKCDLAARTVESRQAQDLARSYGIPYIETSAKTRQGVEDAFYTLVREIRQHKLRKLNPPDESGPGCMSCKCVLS
The subject of experiment [4] is Ras-related protein Rab-7a (dog), GTP binding. Briefly: Rab7 GTP binding inhibitors, potency, dose response, biochemical, wildtype, multiplex bead flow cytometry (AID 1336; call rule not given here).
Experiment [5] has as its target Ras-related C3 botulinum toxin substrate 1 (Homo sapiens) (UniProt P63000). Briefly: wildtype Rac1 GTP binding inhibitors, dose response, biochemical, multiplex bead flow cytometry (AID 1340;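 active = dose curve with midpoint inside tested range, moderate steepness, plateau gap beyond fit error, low compound glow and bead-link interference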). The settings on record: GST-Rac1 beads, Bodipy-FL-GTP binding; at 100 µM (top of the series) unless noted.
The target of experiment [6] is GTPase HRas (Homo sapiens) (UniProt P01112). Briefly: activated Ras mutant GTP binding inhibitors, dose response, biochemical, multiplex bead flow cytometry (AID 1341;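 active = dose-response curve with midpoint inside the tested range, moderate steepness, significant amplitude and little compound fluorescence or bead-attachment interference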;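 note: GST-tagged constitutively activated Ras mutant immobilized on beads and multiplexed with other GTPases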).

For part of these data: Measured potencies and affinities stand elsewhere. Active and inactive are the calls of the source.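 Rule for the calls, unless noted: active = fitted half-maximal concentration within 10 nM to 100 µM, steepness 0.5 to 2, significant signal drop, low assay interference; inactive = the rest.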

Cell division control protein 42 homolog (Homo sapiens), sequence (P60953 whole entry, looked up): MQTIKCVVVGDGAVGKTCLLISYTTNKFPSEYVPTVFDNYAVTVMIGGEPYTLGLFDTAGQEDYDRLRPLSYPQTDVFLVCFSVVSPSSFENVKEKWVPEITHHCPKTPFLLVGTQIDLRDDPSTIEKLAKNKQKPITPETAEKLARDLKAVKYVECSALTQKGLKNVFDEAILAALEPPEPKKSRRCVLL

As for `Cc1ccc(S(=O)(=O)Cc2ccc(C(=O)N3CCN(c4cc(C)ccc4C)CC3)o2)cc1`, the result in experiment [1], in experiment [4] and in experiment [6] was inactive. For the same compound, the fluorescence, percent of control (lower = inhibition) in experiment [2] worked out at 35%. In experiment [3], this compound showed a GTP binding, percent of control of 59.9%. For the same compound, the GTP binding signal, raw median fluorescence (lower = inhibition) (MCF (arbitrary fluorescence units)) in experiment [5] stood at 0.

Consider `Cc1ccc(C(=O)OCc2nnc(-c3ccc(Br)cc3)o2)cc1`, for which the call in experiment [1], in experiment [4] and in experiment [6] was inactive. In experiment [2], this compound showed a fluorescence, percent of control (lower = inhibition) of 31.8%. In experiment [3], this compound had a GTP binding, percent of control of 78.1%. Moreover, the GTP binding signal, raw median fluorescence (lower = inhibition) (MCF (arbitrary fluorescence units)) in experiment [5] was 241.

`O=C(O)c1cc(-c2ccc(/C=C3\NC(=O)N(c4ccc(Cl)cc4)C3=O)o2)ccc1Cl`: the compound was called inactive in experiment [1], in experiment [4] and in experiment [6]. Besides, in experiment [2], the fluorescence, percent of control (lower = inhibition) worked out at 25.6%. In experiment [3], this compound returned a GTP binding, percent of control of 66.3%. The GTP binding signal, raw median fluorescence (lower = inhibition) (MCF (arbitrary fluorescence units)) in experiment [5] was found to be 160.

In the case of `CCOC(=O)c1c(-c2ccc(C)cc2)csc1NC(=O)/C(C#N)=C/c1ccc(O)c(OC)c1`, the compound was called inactive in experiment [1], in experiment [4] and in experiment [6]. The compound further had a fluorescence, percent of control (lower = inhibition) in experiment [2] of 87.8%. This compound registered a GTP binding, percent of control in experiment [3] of 99.4%. Besides, the GTP binding signal, raw median fluorescence (lower = inhibition) (MCF (arbitrary fluorescence units)) in experiment [5] came out at 226.

Take `CCc1c(C)nc2c(C#N)c[nH]n2c1=O`: the call in experiment [1], in experiment [4] and in experiment [6] was inactive. The compound also registered a fluorescence, percent of control (lower = inhibition) in experiment [2] of 39%. In addition, in experiment [3], the GTP binding, percent of control stood at 54.3%. Besides, the GTP binding signal, raw median fluorescence (lower = inhibition) (MCF (arbitrary fluorescence units)) in experiment [5] came out at 114.

Take `O=C(O)c1cccnc1SCc1cccc(F)c1`: the compound was called inactive in experiment [1], in experiment [4] and in experiment [6]. In experiment [2], this compound yielded a fluorescence, percent of control (lower = inhibition) of 78.4%. In addition, the GTP binding, percent of control in experiment [3] is 92.9%. Besides, the GTP binding signal, raw median fluorescence (lower = inhibition) (MCF (arbitrary fluorescence units)) in experiment [5] is 52.6.

Take `O=c1c2ccccc2nc2c3ccccc3c(NCc3ccco3)nn12`: the compound was classed as inactive in experiment [1], in experiment [4] and in experiment [6]. In experiment [2], the fluorescence, percent of control (lower = inhibition) came out at 80.4%. Also, in experiment [3], the GTP binding, percent of control was 122%. Further, the GTP binding signal, raw median fluorescence (lower = inhibition) (MCF (arbitrary fluorescence units)) in experiment [5] came out at 144.

With `COc1ccc(CCNc2nc(=S)[nH]c3cc(OC)c(OC)cc23)cc1OC`, the outcome in experiment [1], in experiment [4] and in experiment [6] was inactive. Further, in experiment [2], the fluorescence, percent of control (lower = inhibition) was found to be 25.9%. The GTP binding, percent of control in experiment [3] was 57.9%. The compound further showed a GTP binding signal, raw median fluorescence (lower = inhibition) (MCF (arbitrary fluorescence units)) in experiment [5] of 111.

For `COc1ccccc1OCCn1cc(C(=O)O)c2cccc(Cl)c21`, the compound was called inactive in experiment [1], in experiment [4] and in experiment [6]. This compound displayed a fluorescence, percent of control (lower = inhibition) in experiment [2] of 53.4%. Also, the GTP binding, percent of control in experiment [3] came to 199%. This compound yielded a GTP binding signal, raw median fluorescence (lower = inhibition) (MCF (arbitrary fluorescence units)) in experiment [5] of 56.2.

On to `Cc1cccc(C)c1CCNc1ncccc1C(=O)O`, for which the result in experiment [1], in experiment [4] and in experiment [6] was inactive. In experiment [2], this compound showed a fluorescence, percent of control (lower = inhibition) of 76.7%. In experiment [3], this compound came in with a GTP binding, percent of control of 245%. The compound further had a GTP binding signal, raw median fluorescence (lower = inhibition) (MCF (arbitrary fluorescence units)) in experiment [5] of 67.9.

For `Cc1c(C(=O)N/N=C/c2ccc(-c3ccccc3[N+](=O)[O-])o2)sc(N)c1C#N`, the result in experiment [1], in experiment [4] and in experiment [6] was inactive. In addition, the fluorescence, percent of control (lower = inhibition) in experiment [2] stood at 37.4%. In experiment [3], this compound registered a GTP binding, percent of control of 49.1%. In experiment [5], the GTP binding signal, raw median fluorescence (lower = inhibition) (MCF (arbitrary fluorescence units)) turned out to be 157.

With `COc1cccc(C(=O)O)c1OCc1c(C)cccc1C`, the result in experiment [1], in experiment [4] and in experiment [6] was inactive. In addition, the fluorescence, percent of control (lower = inhibition) in experiment [2] came to 58.8%. Besides, the GTP binding, percent of control in experiment [3] came out at 204%. In experiment [5], the GTP binding signal, raw median fluorescence (lower = inhibition) (MCF (arbitrary fluorescence units)) stood at 54.1.

For `O=C(COc1ccccc1[N+](=O)[O-])Nc1cc(Cl)ccc1C(=O)O`, the outcome in experiment [1], in experiment [4] and in experiment [6] was inactive. The fluorescence, percent of control (lower = inhibition) in experiment [2] came out at 32.7%. In experiment [3], the GTP binding, percent of control came to 75.6%. The same compound returned a GTP binding signal, raw median fluorescence (lower = inhibition) (MCF (arbitrary fluorescence units)) in experiment [5] of 215.

On to `CC(=O)NC1CC2CCCC(C1)N2C(=O)Nc1ccc(Cl)c(C(F)(F)F)c1` (centres undefined), for which the result in experiment [1], in experiment [4] and in experiment [6] was inactive. Also, the fluorescence, percent of control (lower = inhibition) in experiment [2] was 91.1%. The compound further registered a GTP binding, percent of control in experiment [3] of 146%. Further, the GTP binding signal, raw median fluorescence (lower = inhibition) (MCF (arbitrary fluorescence units)) in experiment [5] is 174.
